Reference: PubChem BioAssay AID1421 (Emory University Molecular Libraries Screening Center, 2008)
In all, about 1,300 compounds went through this assay and about 140 (11%) were called active. The rule behind the calls is not given here. Not all results are given here. Entries with a potency or affinity are not part of this list.

Target: Prostaglandin E2 receptor EP2 subtype (Homo sapiens) (UniProt P43116)
Experiment: compounds shifting PGE2 potency at EP2 – cell-based, human EP2, PGE2 EC50 shift, dose response (AID 1421)
Conditions: EP2-expressing cells, PGE2 EC50 shift by compound; at 20 µM

Chain of Prostaglandin E2 receptor EP2 subtype (Homo sapiens) (P43116 whole entry, looked up): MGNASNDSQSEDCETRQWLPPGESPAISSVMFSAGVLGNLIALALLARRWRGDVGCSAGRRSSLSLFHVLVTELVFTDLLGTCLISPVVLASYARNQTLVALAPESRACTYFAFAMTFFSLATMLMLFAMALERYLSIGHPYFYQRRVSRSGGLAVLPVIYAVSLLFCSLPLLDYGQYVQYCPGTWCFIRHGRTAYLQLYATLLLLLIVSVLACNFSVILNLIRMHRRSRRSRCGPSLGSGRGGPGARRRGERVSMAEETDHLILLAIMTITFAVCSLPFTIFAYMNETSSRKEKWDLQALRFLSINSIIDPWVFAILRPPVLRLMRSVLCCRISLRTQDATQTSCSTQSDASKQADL

Structure (SMILES) | PGE2 EC50 with compound
CC(=O)N1N=C2/C(=C/c3ccccc3)CCCC2C1c1ccccc1 (centres undefined) | 0.44 nM (inactive)
CCN=C1S/C(=C\c2ccc(O)c(OCC)c2)C(=O)N1CC | 0.39 nM (inactive)
CCCCOP(=O)(OCCCC)C(Nc1ccccc1)c1ccc2c(c1)OCO2 (centres undefined) | 0.36 nM (inactive)
CC(C)N(CCNC(=O)c1oc(=O)c2ccccc2c1-c1ccccc1)Cc1ccco1 | 0.81 nM (inactive)
Oc1ccc(/C=N/N(Cc2ccccc2)c2ccccc2)cc1 | 0.73 nM (inactive)
C/C(=N\N(Cc1ccccc1)c1ccccc1)c1cccnc1 | 0.37 nM (inactive)
c1ccc(-c2ccccc2-c2nc(-c3cccnc3)no2)cc1 | 0.05 nM (inactive)
Cc1scc(-c2n[nH]c(=S)n2Cc2ccccc2)c1C | 0.54 nM (inactive)
COc1ccc(N2CCN(c3nc4c(c(=O)n(C)c(=O)n4C)n3Cc3ccccc3)CC2)cc1 | 0.9 nM (inactive)
Cc1ccccc1NC1=C(C(=O)c2ccccc2)N(C)S(=O)(=O)c2ccccc21 | 0.78 nM (inactive)
Cc1cc(NC(=O)C2=C(O)c3ccccc3S(=O)(=O)N2C)no1 | 0.77 nM (inactive)
CCOC(=O)CC(=O)CSc1nc(-c2ccc3c(c2)OCO3)cc(C(F)(F)F)c1C#N | 1.22 nM (inactive)
Cc1noc(C)c1CSc1nc2ccccc2c(=O)n1-c1ccc(Cl)cc1 | 0.51 nM (inactive)
Cc1noc(C)c1CSc1nc2ccccc2c(=O)n1-c1ccc(F)cc1F | 0.51 nM (inactive)
CSc1nc(Oc2ccccc2)c2sccc2n1 | 0.62 nM (inactive)
CCOC(=O)n1c(=O)n(Cc2ccc(Cl)c(Cl)c2)c2ccccc21 | 0.31 nM (inactive)
COC(=O)c1cc(Br)c(=O)n(-c2nccs2)c1 | 17 nM (inactive)
C=C(C)COc1ccc2c(c1)CC[C@@H]1[C@H]3C/C(=N/O)C(=O)[C@]3(C)CC[C@@H]21 | 0.41 nM (inactive)
Cc1cccc(OC(=O)c2sc(Cl)nc2C)c1 | 0.61 nM (inactive)
Cc1noc(C)c1CSc1ncnc2sc(C)c(C)c12 | 0.35 nM (inactive)

Structure (SMILES) | PGE2 EC50 with compound
O=C(Nc1ccc2c(c1)OCO2)c1cccc2c1C(=O)N(C1CCCCC1)C2 | 0.58 nM (inactive)
CCOP(=O)(OCC)c1nc(-c2cccc3ccccc23)oc1N1CCCCC1 | 0.42 nM (inactive)
CCc1nc(N2CCC(C)CC2)c2oc3ccccc3c2n1 | 0.32 nM (inactive)
O=C(c1ccc2c(c1)OCO2)N(Cc1cccs1)C1(C(=O)NC2CCCCC2)CCCCC1 | 0.42 nM (inactive)
O=C(COc1ccc(Br)cc1)Nc1ccc(-c2nnc(-c3ccco3)o2)cc1 | 0.53 nM (inactive)
Cc1ccc2nc(N3CCC(C(=O)O)CC3)nc(-c3ccccc3)c2c1 | 0.5 nM (inactive)
Cc1ccc(-n2c(Cc3cccc4ccccc34)n[nH]c2=S)c(C)c1 | 0.39 nM (inactive)
CN(C)Cc1ccccc1Sc1cccc2ccccc12 | 0.37 nM (inactive)
Cc1ccnc(SCC(=O)n2c3c(c4ccccc42)CC(C)CC3)n1 (centres undefined) | 0.26 nM (inactive)
COc1ccccc1-c1nnc(SCC(=O)c2ccc(C3CCCCC3)cc2)n1Cc1ccco1 | 0.46 nM (inactive)
O=C(CN1CCN(Cc2ccccc2)CC1)Nc1ccccc1-c1ccccc1 | 0.83 nM (inactive)
CCOC(=O)C1=NN(c2cccc(C)c2)C2(S1)SC(C(C)=O)=C(C)N2c1ccccc1 (centres undefined) | 0.51 nM (inactive)
Cc1ccccc1-n1c(Cn2c(=O)sc3ccccc32)nnc1SCC(=O)N1CCCC1 | 0.82 nM (inactive)
Cc1cc(C)c2nc(N3CCCN(C(=O)c4ccco4)CC3)c(C#N)cc2c1 | 0.66 nM (inactive)
COc1ccc(C2CC(c3cccs3)=NN2C(=O)c2ccc(Br)o2)cc1 (centres undefined) | 0.71 nM (inactive)
O=C1C2C3c4ccccc4C(c4ccccc43)C2c2nc3ccccc3n21 (centres undefined) | 0.5 nM (inactive)
COc1cc(C)c(NC(c2ccccc2)c2ccccc2)cc1OC | 0.74 nM (inactive)
c1ccc(-c2csc3ncnc(N4CCc5ccccc5C4)c23)cc1 | 0.28 nM (inactive)
O=C(O)CCCCCCCCCCCc1ccccc1 | 0.7 nM (inactive)
CCOC(=O)C(Cc1ccccc1)(NC(C)=O)C(=O)OCC | 1.39 nM (inactive)

Structure (SMILES) | PGE2 EC50 with compound
O=c1c(O)c(-c2ccccc2)oc2ccc3occc3c12 | 0.43 nM (inactive)
CCCCc1n[nH]c(=S)n1Cc1ccc(Cl)cc1 | 0.62 nM (inactive)
CCCCc1ccc(-n2c(Cc3cccs3)n[nH]c2=S)cc1 | 0.6 nM (inactive)
Cc1onc(-c2ccccc2)c1C(=O)N(Cc1ccco1)Cc1cccs1 | 0.49 nM (inactive)
Cc1sc2ncnc(N(C)Cc3cccs3)c2c1C | 0.78 nM (inactive)
COc1cccc2[nH]c3c(N4CCCCC4)ncnc3c12 | 54.6 nM (inactive)
O=C(c1cc2sccc2n1Cc1ccc(F)cc1)N1CCCc2ccccc21 | 0.27 nM (inactive)
Cc1ccc(-c2nc3ccccc3nc2Cl)cc1 | 0.45 nM (inactive)
CCOC(=O)c1c(NC(=O)CSC(=S)N(C)C)sc(C)c1C | 0.55 nM (inactive)
CCCOP(=O)(OCCC)C(Nc1cccc(C(F)(F)F)c1)c1ccc(C)cc1 (centres undefined) | 0.23 nM (inactive)
CCOP(=O)(OCC)c1nc(-c2cccc3ccccc23)oc1NCCc1ccc(OC)cc1 | 0.72 nM (inactive)
CCOP(=O)(OCC)c1nc(-c2cccc3ccccc23)oc1NCc1ccccc1 | 0.31 nM (inactive)
CCOC(=O)c1c(NC(=O)CN2C(=O)NC3(CCCCCC3)C2=O)sc(C)c1-c1ccc(C)cc1 | 0.74 nM (inactive)
CCOP(=O)(OCC)c1nc(-c2ccc(C)cc2)oc1NCc1ccccc1 | 0.46 nM (inactive)
Cc1ccccc1Nc1c(-c2ccccn2)nc2ccccn12 | 0.67 nM (inactive)
COC(=O)c1cc2ccsc2n1Cc1ccccc1F | 0.49 nM (inactive)
CSc1nc(Sc2ccccc2Cl)c2ccccc2n1 | 0.41 nM (inactive)
CCOC(=O)c1ccccc1NC(=O)CSc1ncc(C(=O)OCC)c(N)n1 | 0.55 nM (inactive)
Cc1ccc(S(=O)(=O)n2c3ccc(F)cc3c3nc(C)sc32)cc1 | 0.2 nM (inactive)
